Hits are enriched below; roughly 10% of the tested compounds scored in any of these assays.
GLS inh: inhibitors of human glutaminase (GLS). GLS enzymatic activity, qHTS titration. Potency, µM (series often up to 45.5 µM), inactives show at the highest dose activity change, negative = inhibition, most hits filed as inhibitors. O94925. 410,000 compounds, 0.21% hits; note: % is set by controls: 0 for no effect and ±100 for the full control effect
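Glutamate formation by hKGA was monitored fluorometrically using coupled glutamate oxidase, HRP and Amplex Red. Substrate was added as 1 mM L-glutamine solution; incubation was 30 min at RT after an initial read.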
BAZ2B inh: inhibitors of human BAZ2B bromodomain. AlphaScreen BAZ2B-H3K14Ac peptide displacement. AID 504333. Potency, µM (top dose mostly 114 µM), inactives show top-dose activity change, negative = inhibition, hits mostly inhibitors. 360,000 compounds, 4.4% hits; note: % is set by controls: 0 for no effect and ±100 for the full control effect; nearly all actives have a fitted effect of over 60% in size
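AlphaScreen luminescence quantifies BAZ2B engagement of H3K14Ac peptide; the protein and biotinylated peptide are both at 50 nM final, buffer PBS pH 7.4 with 0.01% Tween-20, all steps at room temperature.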
JMJD2A Tudor inh: JMJD2A Tudor domain (human) inhibition. AlphaScreen JMJD2A-Tudor / H3K4me3 peptide binding. Potency, µM (highest dose often 114 µM), without a hit: at the top dose activity change, negative = inhibition, hits mostly inhibitors. O75164. 390,000 compounds, 4.4% hits; note: % is set by controls: 0 for no effect and ±100 for the full control effect; nearly all actives have a fitted effect of over 50% in size
HP1b chromo inh: inhibitors of HP1-beta chromodomain binding to methylated histone tails | P83916 | AlphaScreen HP1-beta / biotin-H3K9me3 peptide binding | Potency, µM (highest dose often 114 µM), without a hit: at the top dose activity change, negative = inhibition, most hits filed as inhibitors | 390,000 compounds, 0.56% hits | AID 540317; note: nearly all actives have a fitted effect of over 70% in size
Target sequence (P83916 whole entry, looked up): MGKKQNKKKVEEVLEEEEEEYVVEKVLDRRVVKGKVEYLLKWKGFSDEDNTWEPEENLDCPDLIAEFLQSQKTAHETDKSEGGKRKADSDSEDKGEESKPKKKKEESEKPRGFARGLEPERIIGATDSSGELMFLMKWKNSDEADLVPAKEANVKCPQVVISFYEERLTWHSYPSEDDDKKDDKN
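AlphaScreen: HP1-beta (50 nM) preformed 30 min with biotin-H3(1-18)K9me3 peptide (50 nM) in PBS pH 7.4, 0.01% Tween-20. Compound added for 30 min at RT, then streptavidin donor/nickel chelate acceptor beads (10 ug/mL) for 30 min.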
G9a inh: G9a (human) methyltransferase inhibition; Q96KQ7; AID 504332; G9a H3K9 monomethylation, AlphaScreen, 2 h; Potency, µM (highest dose often 102 µM), for inactives: top-dose activity, negative = inhibition, usual class: inhibitors; 350,000 compounds, 8.8% hits; note: % is set by controls: 0 for no effect and ±100 for the full control effect; nearly all actives have a fitted effect of over 75% in size
Target sequence (Q96KQ7 913-1193 limits assumed): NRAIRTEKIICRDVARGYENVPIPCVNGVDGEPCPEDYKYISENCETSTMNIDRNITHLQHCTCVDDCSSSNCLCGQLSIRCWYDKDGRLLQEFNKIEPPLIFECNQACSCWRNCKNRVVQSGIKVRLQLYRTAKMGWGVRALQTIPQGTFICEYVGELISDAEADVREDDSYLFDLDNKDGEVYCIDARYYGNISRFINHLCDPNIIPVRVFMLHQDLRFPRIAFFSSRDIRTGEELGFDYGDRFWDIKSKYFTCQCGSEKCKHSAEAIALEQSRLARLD
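Readings reflect AlphaScreen signal from monomethyl-H3K9 antibody detection. HMT at 20 nM; substrate b-H3K9 500 nM; cofactor SAM 20 uM; 2 h RT reaction; compounds tested as titrations in qHTS with 15 min preincubation.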
An asterisk follows results filed as active; ? = inconclusive; · = not tested or not shown; ! = not active in a repeat; [ ] = dose if it differs, or a comment. Calls come from the whole dose curve; as a rule, active = well fitted curve in the direction sought with a large enough effect; inconclusive = small, poorly fitted or top-dose-only effect, or another doubt; inactive = no such curve, though single readings can be large; an effect the other way counts as inactive or inconclusive. Potency is the fitted concentration of half-maximal effect.

SMILES	GLS inh	BAZ2B inh	JMJD2A Tudor inh	HP1b chromo inh	G9a inh
O=C(NC(=S)Nc1ccc(S(=O)(=O)Nc2ncccn2)cc1)c1ccc(Br)cc1	-18.2%	-7.0%	-32.8%	?	50.1µM*
CC1(C)N=C(N)N=C(N)N1c1ccc(Cl)cc1	-13.3%	·	·	·	·
C=CCn1c(C(C)NC(=O)c2ccccc2C)n[nH]c1=S (stereo unspecified)	3.0%	-3.8%	7.94µM*	43.9%	20µM*
COc1cccc(/C=C2\SC(=S)N(N3C(=O)CCCC3=O)C2=O)c1	-7.4%	25.1µM*	-85.2%	?	22.4µM*
Cc1c(F)cccc1NS(=O)(=O)c1ccc2c(c1)c(=O)n(C)c(=O)n2C	3.1%	-3.5%	0.0%	18.3%	25.9%
O=C(Cc1ccc(Cl)cc1)NCCCn1ccnc1	1.0%	-5.2%	-18.8%	21.4%	-16.1%[59 µM]
CN1CCN(C(=S)NC(=O)c2ccccc2Cl)CC1	9.7%	-23.0%	-10.3%	-8.6%	50.1µM*
CN(Cc1nccn1C)C(=O)CC1C(=O)NCCN1Cc1ccc(F)cc1Cl (stereo unspecified)	-9.5%	-17.4%	?	25.5%	39.8µM*
COc1ccc(OC)c(NC(=O)CSc2nccn2-c2cc(C)cc(C)c2)c1	-1.3%	12.6µM*	10µM*	?	15.8µM*
Cc1nc(C(=O)O)cc([N+](=O)[O-])c1C	-7.1%	·	·	·	·
S=c1[nH]c(-c2ccc(Cl)cc2)cs1	-5.6%	44.7µM*	?	-23.2%	35.5µM*
CSc1ccc(CNC(=O)CCn2ccc3cc(S(=O)(=O)N4CCC(C)CC4)ccc32)cc1	1.5%	-23.4%	-4.8%	24.4%	-8.2%[59 µM]
C[C@H]1CN([C@@H](C)CO)C(=O)c2cccc(NC(=O)C3CC3)c2O[C@H]1CN(C)S(=O)(=O)c1ccccc1	5.7%	·	-22.0%	32.9%	·
COc1cccc2c(C)cc3nnc(SCC(=O)Nc4ccc(C)cc4)n3c12	5.6%	-9.0%	-16.6%	27.3%	-3.3%[59 µM]
COc1ccc(C2CC(=O)Oc3c(C(CCN4CCN(c5ccccc5)CC4)c4ccc(N(C)C)cc4)c(OC)cc(OC)c32)cc1 (stereo unspecified)	19.3%	4.47µM*	5.01µM*	?	?
CCCCCCCCCCCCCCCCCC(=O)[O][Al]	-2.9%	·	·	·	·
COCCNC(=S)Nc1cccc2cnccc12	12.7%	-6.3%	-5.5%	30.6%	50.1µM*
CC(C)C[C@H]1COc2cc(N3CC[C@H](O)C3)ccc2S(=O)(=O)N1	-7.1%	·	·	·	·
Fc1ccccc1SCc1nnc(-c2ccccc2Br)o1	-10.2%	83.7%	11.2µM*	-10.5%	-10.2%
COc1ccc2c(c1)OC(=O)CC2c1ccccc1C (stereo unspecified)	·	·	·	·	3.3%
CCOc1ccc(C(=O)CN2CCN(S(=O)(=O)c3ccc(OC)cc3)CC2)cc1	-3.2%	-1.5%	-32.0%	50.1%	12.6µM*
COc1cc(C(CCN2CCCC2)c2c(OC)cc(OC)c3ccc(=O)oc23)cc(OC)c1OC (stereo unspecified)	17.6%	-2.9%	-14.5%	29.1%	28.0%[12.7 µM]
CCS(=O)(=O)c1ccc(N=Nc2ccc(O)c3ncccc23)c(OC)c1	-8.4%	5.62µM*	20µM*	50.1µM*	7.08µM*
CCOc1ccc(NC(=O)C2CCCN(S(=O)(=O)c3cccc4nonc34)C2)cc1 (stereo unspecified)	-1.7%	-11.5%	-16.4%	6.3%	3.7%[59 µM]
O=S(=O)(Nc1ccc(O)c(Sc2nc3ccccc3s2)c1)c1cc(Cl)ccc1Cl	27.5%	?	?	-2.1%	11.2µM*
SMILES	GLS inh	BAZ2B inh	JMJD2A Tudor inh	HP1b chromo inh	G9a inh
C=CCn1c(SCc2ccc(C#N)cc2)nnc1-c1ccc(C)cc1	-0.7%	3.4%	0.0%	23.2%	·
O=C(Cc1ccccc1)N/N=C/c1cc(Br)cc(Br)c1O	20.0%	15.4%	-16.4%	43.7%	45.0%[2.33 µM]
C(=N\N1CCN(Cc2cccc3ccccc23)CC1)/c1cccs1	-10.7%	12.6µM*	39.8µM*	?	50.1µM*
Cc1nc2sc3c(O)cc(=O)[nH]c3c2c(C)c1C	6.8%	-5.6%	-22.8%	24.9%	50.1µM*
Cc1ccc2[nH]c(C(=O)Nc3ccc(F)cc3)cc2c1	0.7%	-5.9%	-7.9%	32.4%	26.8%[0.501 µM]
CCOc1ccc(C(=O)NCc2ccco2)cc1	-14.8%	?	-31.7%	12.5%	4.6%[59 µM]
Cc1cc(C)c2nc(SCC(=O)N3CC(=O)Nc4ccccc43)c(C#N)cc2c1	3.7%	-2.8%	-2.4%[57.1 µM]	45.7%	10µM*
Cc1nn(-c2ccccc2)c(=S)n1-c1ccccc1	-5.9%	6.7%	1.1%	36.8%	-28.7%[12.7 µM]
CNC(=O)c1nc(C)n(-c2ccc(Cl)cc2Cl)n1	?	-5.1%	10µM*	-11.2%	4.0%
COc1ccc(NC(=O)c2c(C)noc2C(C)C)cc1S(=O)(=O)N1CCCCC1	-2.2%	10.7%	-6.9%	24.1%	?
COc1ccc(S(=O)(=O)Nc2cc(C)c(O)cc2C(C)C)cc1	29.1%	4.9%	-33.6%	4.6%	25.1µM*
CCOC(=O)C1=C(N)Oc2cc(C)[nH]c(=O)c2C1c1ccncc1 (stereo unspecified)	10.4%	-7.7%	-12.0%	21.4%	10.3%
Cc1ccc(Nc2c(-c3ccc(N4CCOCC4)cc3)nc3ccc(Cl)cn23)cc1	0.1%	·	-15.0%	27.0%	-22.9%[59 µM]
COC(=O)c1[nH]c(C)c(/C(O)=C2\C(=O)C(=O)N(CCN(C)C)C2c2ccc(C)o2)c1C (stereo unspecified)	-0.1%	-32.6%	35.5µM*	7.7%	39.8µM*
CCN(CC)CCn1c(NCc2cccc(OC)c2)nc2ccccc21	48.1%	-21.6%	-23.7%	16.3%	50.1µM*
O=[N+]([O-])c1ccc(N=Nc2c(O)[nH]c3ccc(F)cc23)cc1	4.5%	-32.3%	?	-38.6%	39.8µM*
O=C1/C(=C/c2cccc(O)c2)SC(=S)N1CC1CCCO1 (stereo unspecified)	1.7%	-4.9%	-26.9%	21.4%[57 µM]	-4.9%[12.7 µM]
O=C1Nc2c(c(=O)[nH]c(=O)n2-c2ccc(F)cc2)C1(NS(=O)(=O)c1ccc(Cl)cc1)C(F)(F)F (stereo unspecified)	-1.6%	-3.2%	-4.5%	21.9%	3.7%[59 µM]
[N-]=[N+]=Nc1ccc(C(=O)CSC[C@H](NC(=O)CC[C@H](N)C(=O)O)C(=O)NCC(=O)O)cc1	·	·	·	·	31.6µM*!
O=C(/C=C/c1ccc(Cl)c([N+](=O)[O-])c1)Nc1ccc(N2CCCC2)c(Cl)c1	-0.2%	-16.0%	-1.0%	24.0%	-3.5%[59 µM]
Cc1nn(CCCC(=O)NCc2ccccc2)c(=O)c2cc3sccc3n12	0.3%	4.8%	-16.0%	18.8%	-3.3%[59 µM]
COc1ccccc1-c1nnc(SCCOc2ccccc2C)o1	-4.3%	168.9%	67.5%	87.3%	46.3%[59 µM]
CC(=O)Nc1ccc2nc(CN3CCC(CO)(CCc4ccccc4)CC3)ccc2c1	-1.8%	-33.2%	31.6µM*	9.6%	-39.1%
COc1cc(OC)c2c(c1C(CCN1CCOCC1)c1ccc(N(C)C)cc1)OC(=O)CC2c1ccc(N(C)C)cc1 (stereo unspecified)	31.8%	10µM*	6.31µM*	14.1µM*	-167.9%[59 µM]

High-throughput results deposited in PubChem BioAssay by National Center for Advancing Translational Sciences (NCATS).
